# PI5P4K alpha inh = blocks human PI5P4K alpha kinase activity | PI5P4Kalpha enzyme, ADP-Glo luminescence, 60 min; hits give low values | max response, % | 330,000 compounds, 1.2% hits | P48426; active = max response of -50% or lower; inconclusive = between -30% and -50%; inactive = -30% or higher; also: value at the top dose of about 77 µM
#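 Compounds were pin-transferred onto PI5P4Kalpha and substrate in HEPES pH 7.4 buffer with EGTA, CHAPS and 5% DMSO. ATP (5 microM final) started the reaction, which ran 60 minutes at room temperature before ADP-Glo detection.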
# BAZ2B block = inhibitors of human BAZ2B bromodomain; Q9UIF8; 360,000 compounds, 4.4% hits; AID 504333; Potency, µM (highest dose often 114 µM), hits mostly inhibitors; AlphaScreen BAZ2B-H3K14Ac peptide displacement; also: nearly all actives have a fitted effect of over 60% in size
#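 AlphaScreen displacement of biotin-H3(5-23)K14Ac peptide (50 nM final) from BAZ2B (50 nM final) in PBS pH 7.4, 0.01% Tween-20; complex preformed 30 min RT, then compounds (top 110 uM) 30 min RT, beads 20 min dark.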
# JMJD2A Tudor = blocks the human JMJD2A Tudor domain; O75164; AlphaScreen JMJD2A-Tudor / H3K4me3 peptide binding; Potency, µM (series often up to 114 µM), usual class: inhibitors; 390,000 compounds, 4.4% hits; AID 504339; also: nearly all actives have a fitted effect of over 50% in size
# G9a block = G9a (human) methyltransferase inhibition. G9a H3K9 monomethylation, AlphaScreen, 2 h. Potency, µM (doses to about 102 µM), actives largely listed as inhibitors. 350,000 compounds, 8.8% hits. AID 504332; also: nearly all actives have a fitted effect of over 75% in size
# Target sequence (Q96KQ7 913-1193 limits assumed): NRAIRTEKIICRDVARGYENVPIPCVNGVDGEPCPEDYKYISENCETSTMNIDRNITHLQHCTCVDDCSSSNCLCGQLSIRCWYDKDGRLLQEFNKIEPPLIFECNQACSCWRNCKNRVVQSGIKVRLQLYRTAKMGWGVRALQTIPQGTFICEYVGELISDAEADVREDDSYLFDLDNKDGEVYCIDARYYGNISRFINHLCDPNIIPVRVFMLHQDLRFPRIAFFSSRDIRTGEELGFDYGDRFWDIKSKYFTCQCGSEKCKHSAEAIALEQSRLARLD
#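 Enzyme 20 nM + cpd, 15 min RT; add b-H3K9 pep 500 nM / SAM 20 uM; 2 h RT; anti-H3K9me1 Ab 0.5 ug/mL + SA donor / anti-rabbit acceptor beads 20 ug/mL each, 10 min; AlphaScreen read.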
# L3MBTL1 inh = blocks human L3MBTL1 | Q9Y468 | AlphaScreen L3MBTL1–H3K9me1 peptide binding | Potency, µM (highest dose often 57.1 µM), usual class: inhibitors | 230,000 compounds, 0.66% hits | AID 485360; also: nearly all actives have a fitted effect of over 60% in size
#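 Read-out is AlphaScreen signal from streptavidin donor and nickel chelate acceptor beads (10 ug/mL final each) bridging L3MBTL1 (50 nM) and biotinylated K9-monomethylated H3(1-15) peptide (75 nM), after 30 min compound exposure at room temperature.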
# HP1b binding inh = blocks HP1-beta chromodomain binding to methylated histone tails | P83916 | AlphaScreen HP1-beta / biotin-H3K9me3 peptide binding | Potency, µM (titrated, usually from 114 µM), most hits filed as inhibitors | 390,000 compounds, 0.56% hits | AID 540317; also: nearly all actives have a fitted effect of over 70% in size
# Target sequence (P83916 whole entry, looked up): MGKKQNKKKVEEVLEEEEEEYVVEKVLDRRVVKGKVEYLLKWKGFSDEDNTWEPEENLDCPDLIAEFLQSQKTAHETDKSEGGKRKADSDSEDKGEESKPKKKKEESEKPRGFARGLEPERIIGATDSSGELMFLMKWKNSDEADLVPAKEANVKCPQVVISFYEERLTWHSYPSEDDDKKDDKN
#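 Compound inhibition of the preformed complex between 50 nM HP1-beta and 50 nM biotinylated H3K9me3 peptide was read by AlphaScreen. Buffer was PBS pH 7.4 with 0.01% Tween-20. Incubations ran 30 min at room temperature, with 10 ug/mL donor/acceptor beads.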
# Numbers stand for hits; – = inactive; ? = inconclusive; · = no result given; ! = not confirmed by another sample; [ ] = another dose, or the depositor's remark. Compounds with a hit are over-represented: about 11% of the library has one in this group of screens. Unless noted, calls follow the shape of the dose curve; as a rule, active = well fitted inhibition curve with a large enough effect; inconclusive = small, poorly fitted or top-dose-only effect; inactive = no such curve, though single readings can be large or run the other way.
SMILES,PI5P4K alpha inh,BAZ2B block,JMJD2A Tudor,G9a block,L3MBTL1 inh,HP1b binding inh
Cc1ccc(S(=O)(=O)N2CCC(=O)c3ccccc32)cc1,–,·,·,·,·,·
O=C(O)c1ccccc1NC(=O)c1cc2ccccc2oc1=O,?,–,–,50.1µM,–,–
Cn1c(=O)c2cc(C(=O)N3CCN(c4cccc(C(F)(F)F)c4)CC3)sc2c2ccccc21,·,·,–,–,·,–
CCN1N=C(C)C=C(c2ccccc2)n2c1nc1ccccc12,–,–,–,79µM,–,–
Cc1ccc(S(=O)(=O)c2nc(-c3ccccc3)oc2NCCN2CCOCC2)cc1,–,–,–[11.4 µM],?,–,–
O=C(NCCc1nc2ccccc2n1CCCOc1ccccc1Cl)C1CCCCC1,·,·,–,·,·,–
O=C(Cn1c(=O)n(-c2ccc(Cl)cc2)c(=O)c2sc3ccccc3c21)NC1CCCC1,·,–,–,–,·,–
O=C(COCc1cc(-c2cccs2)on1)NCc1ccc(Cl)cc1,·,–,–,–,·,–
CCOC(=O)C1=C(C)OC(N)=C(C#N)C1c1cc2c(cc1[N+](=O)[O-])OCO2 (stereo unspecified),–,?,?,50.1µM,·,–
CCOc1ccc(CNS(=O)(=O)c2c(C(=O)N3CCCCCC3)c(C)n(C)c2C)cc1OC,·,–,–,–,·,–
COc1cccc(C(=O)/C=C2\NCCc3cc(OC)c(OC)cc32)c1,–,?,?,50µM,·,–
O=C(c1ccc(Cl)c(Cl)c1)N1CCC(=O)N(C(CO)Cc2ccccc2)CC1 (stereo unspecified),–,·,35.5µM,·,·,–
Cc1ccc(CSC2=Nc3ccccc3C3=NC(CCC(=O)NC4CCCCC4)C(=O)N23)cc1 (stereo unspecified),·,–,–,–,·,–
Oc1ccccc1NCC(O)Cn1ccc2ccccc21 (stereo unspecified),·,50.1µM,2.82µM,28.2µM,–,–
COc1ccc(C2CC(=O)c3c(C)nc(N4CCN(C=O)CC4)nc3C2)c(OC)c1 (stereo unspecified),·,–,–,–,·,–
COc1ccc(OC)c(NC(=O)N(C)CCc2c(C)nn(C)c2C)c1,·,–,–,–[12.7 µM],·,–
COc1ccc(-n2nc(N)c(C(N)=O)n2)cc1,–,?,–[11.4 µM],45µM,–,–
[O-]/C(=C(\C(=S)Nc1cccc2ccccc12)[n+]1ccccc1)c1ccc2c(c1)OCCO2,·,56µM,?,8.9µM,·,–
Cc1cccc(C)c1NS(=O)(=O)c1ccc2c(c1)[C@H]1C=CC[C@H]1[C@@H](c1ccc(Cl)cc1)N2,·,–,–,3.55µM,·,–
Clc1ccc(SCCCCN2CCOCC2)cc1,–,32µM,5.6µM,4µM,–,40µM
Cc1cc(C(=O)Nc2cccc3ccccc23)c(C)o1,–,–,–,–,·,–
O=C(O)COc1ccccc1/C=C1\SC(=S)N(NC(=O)c2ccccc2O)C1=O,?,14µM,3.2µM,–[2.33 µM],13µM,–
CC(C)C(OC(=O)C1=Cc2ccccc2OC1)C(=O)NCC1CCCO1 (stereo unspecified),?,·,50µM,·,·,?
CSc1nc(C)c(C(=O)C[n+]2ccccc2)cc1C#N,–,0.79µM,–,·,–,–
O=C(O)c1cccc(Cn2cc(Cl)cn2)c1,–,?,–,–,?,–
SMILES,PI5P4K alpha inh,BAZ2B block,JMJD2A Tudor,G9a block,L3MBTL1 inh,HP1b binding inh
COc1cc(CN2CCN(C(=O)CC(C)C)CC2)c([N+](=O)[O-])cc1OC,–,44.7µM,22.4µM,17.8µM,–,?
O=C(Nc1ccc(C(=O)N2CCN(c3ccccc3F)CC2)cc1)c1nsc2ccccc12,·,–,–,–,·,–
COc1ccc(C2C(C(=O)c3ccco3)=C(O)C(=O)N2c2nnc(C)s2)cc1OC (stereo unspecified),–,–,25µM,50µM,·,–
CC(=O)Nc1ccc(NC(=O)C2CC(=O)Nc3ncnn32)cc1 (stereo unspecified),–,–,–,–[12.7 µM],·,–
CCN(CCCNC(=O)CSc1cc(=O)n(CC)c2ccccc12)c1ccccc1,·,?,50µM,?,·,?
Cc1ccc(S(=O)(=O)N/N=C/c2ccc3nccnc3c2)cc1,–,–,–[11.4 µM],3.16µM,–,–
COc1ccc(C)cc1NC(=O)C1CCC(CNS(=O)(=O)c2ccc3c(c2)CCCC(=O)N3)CC1 (stereo unspecified),·,–,–,–,·,–
Cc1ccc(NC(=O)CSc2nnc(COc3ccc(Cl)cc3)o2)c(C)c1,·,–,–,–,·,–
c1ccc(-c2nc3ccccn3c2NC2CCCC2)nc1,–,50µM,?,–[12.7 µM],?,–
O=C(COCc1cc(-c2ccc(F)cc2)on1)Nc1cccc(C(F)(F)F)c1,·,–,–,–,·,–
c1ccc(-n2c(-c3ccco3)nnc2-c2ccco2)cc1,–,–,–,–[12.7 µM],·,–
COc1ccccc1NC(=O)C1=C(C)Nc2c(C(=O)Nc3ccc(F)cc3)cnn2C1c1cccc([N+](=O)[O-])c1 (stereo unspecified),·,–,–,–,·,–
COc1cc(C(=O)O/N=C2/C=C(C)C(=O)C=C2C)cc(OC)c1OC,–,–,–,–,–,–
Cc1cc([N+](=O)[O-])nn1CC(=O)N/N=C/c1ccc(O)cc1O,–,89µM,?,–,·,–
COc1ccccc1OCCSc1nc2ccccc2n1CC(=O)N1CCOCC1,·,–,–,–,·,–
Cc1ccc(-n2c(C)cc(/C=c3/sc4nc5ccccc5n4c3=O)c2C)cc1,–,–,?,?,·,–
CCc1ccccc1NC(=O)Cn1c(=O)n(CCCS(=O)(=O)C2CCCCC2)c(=O)c2ccccc21,·,–,–,–,·,–
CC(=O)N1CCCc2cc(S(=O)(=O)N3CCCC(C(=O)Nc4cccc(Cl)c4C)C3)ccc21 (stereo unspecified),·,–,–,–,·,–
O=C(CSc1nc(-c2ccc(F)cc2)[nH]c1-c1ccccc1)NCC1CCCO1 (stereo unspecified),·,?,–,–,·,–
Oc1ccc(C2C(c3ccccc3)=NN=C(c3ccccc3F)N2O)c(O)c1 (stereo unspecified),–,?,–,50µM,–,–
Cc1[nH]n(-c2ccccc2)c(=O)c1/C=N\NC(=O)C1COc2ccccc2O1 (stereo unspecified),–,71µM,?,–,–,–
CC1=CC(=NOC(=O)/C=C/c2ccccc2)C=C(C)C1=O,–,12.6µM,–,–[0.501 µM],–,–
Cc1ccccc1NC(=O)c1c(C)oc2ccc(O)c(CN3CCCCCC3)c12,·,–,–,–,·,–
Cn1c(N)c(Sc2ccc([N+](=O)[O-])cc2)c(=O)n(C)c1=O,–,–,?,–,·,–
O=C(NCc1nnc(-c2cc3ccccc3[nH]2)o1)c1ccccc1,·,·,–,·,·,·
SMILES,PI5P4K alpha inh,BAZ2B block,JMJD2A Tudor,G9a block,L3MBTL1 inh,HP1b binding inh
O=C(CC1C(=O)NCCN1Cc1ccccc1)NC1CCCCC1 (stereo unspecified),–,·,·,·,·,·
COC(=O)C1=C(C)N(Cc2ccccc2)C(=NCC(C)C)N[C@H]1c1ccc(Br)cc1,·,?,·,–[12.7 µM],·,·
Nc1nc(=S)c2[nH]c(=S)[nH]c2[nH]1,?,·,3.2µM,·,·,–
COc1ccc(N2CCN(C(c3ccccc3)c3nnc(-c4ccccc4Cl)o3)CC2)cc1 (stereo unspecified),·,39.8µM,50.1µM,12.6µM,·,?
COc1ccc(/C=C2\CCCc3c2nc2ccccc2c3C(=O)OCC(=O)c2c(N)n(C)c(=O)n(C)c2=O)cc1,·,–,·,–,–,·
Clc1ccc(/C=C/c2nc3ccccc3[nH]2)c(Cl)c1,–,–,–,–,–,–
